Test results taken from PubChem BioAssay (NCATS).
Inconclusive results are not listed. Entries that show only a call come without a potency. The source made the active and inactive calls. Calls follow the shape of the dose curve; as a rule, active = well fitted curve in the direction sought with a large enough effect; inconclusive = small, poorly fitted or top-dose-only effect, or another doubt; inactive = no such curve, though single readings can be large; an effect the other way counts as inactive or inconclusive.

Test: Quantitative High-Throughput drug screen in 47 multiple myeloma cell lines against the NCATS MIPE library collection: KMS28BM_JCRB cell viability assay (AID 1919874); also: nearly all actives have a fitted effect of over 35% in size; also: potency is read from the fitted curve at half-maximal effect
Details: CellTiter-Glo ATP, 48 h; series mostly up to 45.8 µM
Procedure, shortened: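 Viability after 48 h drug exposure was measured as ATP-dependent luminescence. Cells, 500 per well, sat at 37 °C under 5% CO2; DMSO wells set 100%, media-only wells 0%.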

| SMILES | Potency |
| --- | --- |
| COc1ccc(C(=O)N2CCCC2=O)cc1 | 8.33 µM (active) |
| C[C@@H]1C[C@@H]([C@H](O)CC2CC(=O)NC(=O)C2)C(=O)[C@@H](C)C1 | 0.833 µM (active) |
| COC(=O)C1=CCCN(C)C1 | inactive |

Test: KB-8-5-11 P-gp reporter qHTS against the NCATS DSHEA and TCM libraries (AID 1919977)
Details: KB-8-5-11 cells; series mostly up to 26.1 µM
Procedure, shortened: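 KB-8-5-11, 500 cells/well, DMEM/10% FBS without colchicine; 4 h attach; cpd titrations, 72 h, 37C/5% CO2; CellTiter-Glo, 30 min RT, luminescence.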

| SMILES | outcome |
| --- | --- |
| C[C@]12CC[C@H](O)CC1=CC[C@@H]1[C@@H]2CC[C@]2(C)C(=O)CC[C@@H]12 | inactive |
| OC1C(O)C(O)C(O)C(O)C1O (centres undefined) | inactive |
| Nc1nc2ncc(CNc3ccc(C(=O)N[C@@H](CCC(=O)O)C(=O)O)cc3)nc2c(=O)[nH]1 | inactive |
| OC[C@H]1O[C@@H](OCCc2ccc(O)cc2)[C@H](O)[C@@H](O)[C@H]1O | inactive |
| O=c1ccc2ccccc2o1 | inactive |
| Cn1c(=O)c2c(ncn2C)n(C)c1=O | inactive |
| NC(N)=NCCC[C@H](N)C(=O)O | inactive |
| O=C1O[C@H]([C@@H](O)CO)C(O)=C1O | inactive |
| COc1ccc2cc3[n+](cc2c1OC)CCc1cc2c(cc1-3)OCO2 | inactive |
| C/C=C/c1ccc(OC)cc1 | inactive |
| O=C(/C=C/c1ccc(O)c(O)c1)O[C@@H]1C[C@@](OC(=O)/C=C/c2ccc(O)c(O)c2)(C(=O)O)C[C@@H](O)[C@@H]1O | inactive |
